Structures can show the parent of a compound that is named as a salt.
test system: Danio rerio larvae (5 dpf); test: startle response to 20-s acoustic pulses, difference vs DMSO (percentage points (treated minus DMSO)); higher = more of the behaviour than the DMSO vehicle control; settings: 10 µM; exposure time: 3 h pre-incubation + 3 h imaging
Description: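 5-dpf wild-type zebrafish larvae were imaged in 96-well plates. They were treated with 190 Tocris FDA-approved drugs at 10 µM (1 µl/ml DMSO) for 3 h before and 3 h during imaging at 28.5 °C, 48 larvae per drug. Automated image analysis gave % time moving and optomotor responses. Values are drug group mean minus DMSO vehicle mean (n=844), in percentage points, for 10 behaviours.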

| Compound | startle response to 20-s acoustic pulses |
| --- | --- |
| CN(CCOc1ccc(CC2SC(=O)NC2=O)cc1)c1ccccn1 (stereo not given) [Rosiglitazone] | -1.12 |
| Nc1cccc2c1CN(C1CCC(=O)NC1=O)C2=O (stereo not given) [Lenalidomide] | -5.01 |
| CC(=O)Oc1ccccc1C(=O)O [Aspirin] | -4.27 |
| CC(=O)O[C@]1(C(C)=O)CC[C@H]2[C@@H]3C=C(C)C4=CC(=O)CC[C@]4(C)[C@H]3CC[C@@]21C [Megestrol Acetate] | -15.1 |
| NC(=O)OCC(COC(N)=O)c1ccccc1 [Felbamate] | 2.22 |
| COc1ccc(-c2ccc3cc(C(=O)O)ccc3c2)cc1C12CC3CC(CC(C3)C1)C2 [Adapalene] | 0.11 |
| OCc1cc(C(O)CNCCCCCCOCCCCc2ccccc2)ccc1O (stereo not given) [Salmeterol xinafoate] | -5.23 |
| CN1CCC[C@@H]1CCO[C@](C)(c1ccccc1)c1ccc(Cl)cc1 [Clemastine fumarate] | -7.67 |
| Cc1ccc(NC(=O)c2ccc(CN3CCN(C)CC3)cc2)cc1Nc1nccc(-c2cccnc2)n1 [Imatinib mesylate] | 5.5 |
| CCN(Cc1ccncc1)C(=O)C(CO)c1ccccc1 (stereo not given) [Tropicamide] | -8.17 |
| Cc1ccc(-c2cc(C(F)(F)F)nn2-c2ccc(S(N)(=O)=O)cc2)cc1 [Celecoxib] | -6.81 |
| NC(=O)c1ncn([C@@H]2O[C@H](CO)[C@@H](O)[C@H]2O)n1 [Ribavirin] | 1.75 |
| O=c1n(CCCN2CCN(c3cccc(Cl)c3)CC2)nc2ccccn12 [Trazodone hydrochloride] | 2.64 |
| N[C@@H]1[C@H]2CN(c3nc4c(cc3F)c(=O)c(C(=O)O)cn4-c3ccc(F)cc3F)C[C@@H]12 [Trovafloxacin mesylate] | -7.29 |
| CC(C)Nc1cccnc1N1CCN(C(=O)c2cc3cc(NS(C)(=O)=O)ccc3[nH]2)CC1 [Delavirdine mesylate] | -4.51 |
| Cc1c(-c2ccc(O)cc2)n(Cc2ccc(OCCN3CCCCCC3)cc2)c2ccc(O)cc12 [Bazedoxifene acetate] | -4.17 |
| COc1ccccc1Oc1c(NS(=O)(=O)c2ccc(C(C)(C)C)cc2)nc(-c2ncccn2)nc1OCCO [Bosentan] | 6.71 |
| CCCc1nn(C)c2c(=O)[nH]c(-c3cc(S(=O)(=O)N4CCN(C)CC4)ccc3OCC)nc12 [Sildenafil citrate] | 0.54 |
| C#CCN[C@@H]1CCc2ccccc21 [Rasagiline mesylate] | 2.17 |
| Nc1nc(F)nc2c1ncn2[C@@H]1O[C@H](CO)[C@@H](O)[C@@H]1O [Fludarabine] | 3.23 |

| Compound | startle response to 20-s acoustic pulses |
| --- | --- |
| CC(c1cc2ccccc2s1)N(O)C(N)=O (stereo not given) [Zileuton] | -2.9 |
| Cc1cccc(CN2CCN(C(c3ccccc3)c3ccc(Cl)cc3)CC2)c1 (stereo not given) [Meclizine dihydrochloride] | -8.16 |
| COc1ccccc1OCCNCC(O)COc1cccc2[nH]c3ccccc3c12 (stereo not given) [Carvedilol] | 4.96 |
| Cn1nnc2c(C(N)=O)ncn2c1=O [Temozolomide] | 2.71 |
| NS(=O)(=O)c1cc2c(cc1Cl)NC(C1CC3C=CC1C3)NS2(=O)=O (stereo not given) [Cyclothiazide] | -0.96 |
| Nc1ncn([C@H]2C[C@H](O)[C@@H](CO)O2)c(=O)n1 [Decitabine] | -0.522 |
| COc1cc2nc(N3CCN(C(=O)C4COc5ccccc5O4)CC3)nc(N)c2cc1OC (stereo not given) [Doxazosin mesylate] | 7.2 |
| Clc1ccc2nsnc2c1NC1=NCCN1 [Tizanidine hydrochloride] | -1.69 |
| Cc1cc(C2CCCCC2)n(O)c(=O)c1 [Ciclopirox] | -9.88 |
| Nc1nc2[nH]cc(CCc3ccc(C(=O)N[C@@H](CCC(=O)O)C(=O)O)cc3)c2c(=O)[nH]1 [Pemetrexed] | -4.56 |
| CCCCC(=O)N(Cc1ccc(-c2ccccc2-c2nnn[nH]2)cc1)[C@H](C(=O)O)C(C)C [Valsartan] | -0.147 |
| C#C[C@]1(O)CC[C@H]2[C@@H]3CCC4=CC(=O)CC[C@@H]4[C@H]3CC[C@@]21CC [Levonorgestrel] | -4.51 |
| C=C1[C@H](CO)[C@@H](O)C[C@@H]1n1cnc2c(=O)[nH]c(N)nc21 [Entecavir] | 3.11 |
| CC(C)C(=O)Nc1ccc([N+](=O)[O-])c(C(F)(F)F)c1 [Flutamide] | -5.19 |
| CCOC(=O)[C@H](CCc1ccccc1)N[C@@H](C)C(=O)N1[C@H](C(=O)O)C[C@@H]2CCC[C@@H]21 [Ramipril] | -1.54 |
| CCCCNc1cc(C(=O)O)cc(S(N)(=O)=O)c1Oc1ccccc1 [Bumetanide] | 3.98 |
| OCCN1C[C@H](O)[C@@H](O)[C@H](O)[C@H]1CO [Miglitol] | -1.17 |
| CC(=O)Oc1cc2c(s1)CCN(C(C(=O)C1CC1)c1ccccc1F)C2 (stereo not given) [Prasugrel] | -10.9 |
| CC(C)(C)NC(=O)[C@@H]1C[C@@H]2CCCC[C@@H]2CN1C[C@@H](O)[C@H](Cc1ccccc1)NC(=O)[C@H](CC(N)=O)NC(=O)c1ccc2ccccc2n1 [Saquinavir mesylate] | 0.0193 |
| COc1cc(N)c(Cl)cc1C(=O)NC1CCN(CCCOc2ccc(F)cc2)CC1OC (stereo not given) [Cisapride] | -0.377 |
